IDE exosite inh = displaces the probe from the exo-site of human IDE. P14735. purified IDE, FL-6b probe fluorescence polarization; hits give low values. z-score at 20 µM. 6.3% of 17,000 active. AID 1259349;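 active means z-score of -3 or lower, meaning strong loss of probe binding signal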;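 further: His-tagged human IDE residues 42-1019 made in E. coli with 30 nM FL-6b probe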
Target sequence (P14735 42-1019 limits assumed): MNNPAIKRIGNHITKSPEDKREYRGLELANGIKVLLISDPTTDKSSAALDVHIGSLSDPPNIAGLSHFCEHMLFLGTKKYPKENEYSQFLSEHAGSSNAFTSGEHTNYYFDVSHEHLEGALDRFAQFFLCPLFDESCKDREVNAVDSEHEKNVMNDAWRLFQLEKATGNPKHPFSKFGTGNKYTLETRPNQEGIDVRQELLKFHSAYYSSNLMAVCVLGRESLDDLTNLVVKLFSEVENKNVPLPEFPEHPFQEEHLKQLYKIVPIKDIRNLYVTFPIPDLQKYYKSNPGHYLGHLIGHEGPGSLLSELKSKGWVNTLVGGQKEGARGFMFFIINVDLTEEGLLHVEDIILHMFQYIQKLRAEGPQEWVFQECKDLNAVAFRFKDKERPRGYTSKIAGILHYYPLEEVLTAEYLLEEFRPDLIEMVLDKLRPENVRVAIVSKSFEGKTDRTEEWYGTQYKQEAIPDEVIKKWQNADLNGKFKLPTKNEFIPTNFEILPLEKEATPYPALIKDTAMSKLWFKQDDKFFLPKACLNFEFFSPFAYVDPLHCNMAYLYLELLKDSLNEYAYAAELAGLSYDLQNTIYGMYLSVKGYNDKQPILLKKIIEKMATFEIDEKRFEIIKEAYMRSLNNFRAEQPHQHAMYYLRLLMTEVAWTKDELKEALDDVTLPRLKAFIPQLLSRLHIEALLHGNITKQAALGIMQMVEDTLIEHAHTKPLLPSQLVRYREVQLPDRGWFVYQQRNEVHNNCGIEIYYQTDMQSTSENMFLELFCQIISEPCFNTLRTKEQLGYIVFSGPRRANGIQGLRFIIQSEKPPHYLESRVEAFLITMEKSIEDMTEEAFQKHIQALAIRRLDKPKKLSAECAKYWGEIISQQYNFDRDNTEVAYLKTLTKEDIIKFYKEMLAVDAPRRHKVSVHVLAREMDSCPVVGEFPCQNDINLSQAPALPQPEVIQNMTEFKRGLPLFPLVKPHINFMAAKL
* = called active by the depositor. The full list was thinned out, with hits kept by preference.

SMILES	IDE exosite inh
O=C(c1cnccn1)N1CC(=O)N2[C@H](CO)[C@@H](c3ccc(/C=C/c4ccccc4)cc3)[C@@H]2C1	-5.47*
COc1ccc2c3c(n(C)c2c1)[C@H](CO)N(C(=O)CN1CCOCC1)CC31CCN(C(=O)Nc2cccc(F)c2)CC1	0.137
N#C[C@@H]1[C@H](c2ccc(-c3cccc(F)c3)cc2)[C@H](CO)N1C(=O)CN1CCOCC1	-0.669
COCC#Cc1ccc([C@@H]2[C@H]3CN(C(=O)COC)CCCCN3[C@H]2CO)cc1	0.849
CCC(=O)N1[C@H](CO)[C@H](c2ccccc2)[C@@H]1CN(CC)C(=O)c1ccccc1	2.07
CCCC#Cc1ccc([C@H]2[C@H](CO)N3CCCCN(Cc4cncnc4)C[C@@H]23)cc1	2.29
CN1C(=O)c2cc(NC(=O)Cc3cccs3)ccc2OC[C@H]2O[C@H](CC(=O)NCCCN3CCOCC3)CC[C@@H]21	-0.354
O=C1CN(Cc2ccc(F)cc2)C[C@@H]2[C@@H](c3ccc(-c4ccccc4F)cc3)[C@H](CO)N12	-0.173
O=C(c1cccnc1)N1CCCCN2[C@H](C1)[C@H](c1ccc(C#Cc3cccnc3)cc1)[C@@H]2CO	-1.5
O=C(Nc1cccc(F)c1)N1CC(=O)N2[C@H](C1)[C@H](c1ccc(-c3ccccc3)cc1)[C@@H]2CO	-0.764
N#C[C@@H]1[C@H](c2ccc(C3=CCCCC3)cc2)[C@H](CO)N1C(=O)CN1CCOCC1	-0.233
O=C(Nc1ccccc1F)N1CC(=O)N2[C@@H](CO)[C@@H](c3ccc(C#CC4CC4)cc3)[C@@H]2C1	0.654
COc1ccc(-c2ccc([C@H]3[C@H](CO)N4C(=O)CN(C(=O)Cc5ccccn5)C[C@@H]34)cc2)cc1	-1.31
O=C(c1cccc(F)c1)N1CC(=O)N2[C@@H](CO)[C@@H](c3ccc(C4=CCCC4)cc3)[C@@H]2C1	4.7
O=C(Nc1ccccc1F)N1CC(=O)N2[C@H](CO)[C@@H](c3ccc(C#Cc4ccccc4)cc3)[C@H]2C1	-0.574
CCS(=O)(=O)N1CC2(CN(C)[C@H](CO)c3c2c2ccc(OC)cc2n3C)C1	0.861
COc1cccc(C#Cc2ccc([C@H]3[C@H](CO)N4C(=O)CN(C(=O)Cc5ccccc5)C[C@@H]34)cc2)c1	-0.112
O=C(C1CCCCC1)N1CC(=O)N2[C@@H](CO)[C@@H](c3ccc(-c4ccccc4F)cc3)[C@@H]2C1	-1.39
COc1cccc(-c2ccc([C@@H]3[C@@H](C#N)N(C(=O)Cc4ccccc4)[C@@H]3CO)cc2)c1	-5.34*
O=C(c1cnccn1)N1CC(=O)N2[C@H](CO)[C@H](c3ccc(/C=C/c4ccccc4)cc3)[C@@H]2C1	-5.34*
COc1ccc2c3c([nH]c2c1)[C@H](CO)N(Cc1nccs1)CC31CCN(C(=O)C2CCCCC2)CC1	-0.967
O=C(c1ccncc1)N1CCCCN2[C@H](CO)[C@@H](c3ccc(C#Cc4ccccn4)cc3)[C@@H]2C1	-1.88
O=C(C[C@@H]1CC[C@@H]2[C@H](COC[C@H](O)CN2Cc2ccc3c(c2)OCO3)O1)N1CCCCC1	0.878
COc1ccc(C#Cc2ccc([C@H]3[C@H](CO)N4C(=O)CN(C(=O)C5CCOCC5)C[C@@H]34)cc2)cc1	-1.15
COc1ccccc1-c1ccc([C@@H]2[C@H](CO)N3CCCCN(C(=O)c4cccnc4)C[C@@H]23)cc1	-4.09*
SMILES	IDE exosite inh
Cc1ccc(S(=O)(=O)Nc2ccc3c(c2)C(=O)N([C@@H](C)CO)C[C@H](C)[C@H](CN(C)S(=O)(=O)c2cccs2)OCCCC[C@@H](C)O3)cc1	0.0862
O=S(=O)(c1ccc(F)cc1)N1CCCCN2[C@H](C1)[C@H](c1ccc(-c3ccccc3)cc1)[C@@H]2CO	0.0777
CC(=O)NC[C@H]1[C@@H](c2ccc(-c3cccc(F)c3)cc2)[C@@H](CO)N1C(C)=O	2.12
CCCC#Cc1ccc([C@H]2[C@H]3CN(Cc4ccncc4)CCCCN3[C@H]2CO)cc1	-1.2
COCC(=O)N1[C@H](C#N)[C@H](c2ccc(C#Cc3ccccc3F)cc2)[C@H]1CO	-2.25
C/C=C/c1ccc(C2[C@@H]3CN(C(=O)Cc4ccncc4)C[C@H]2N3)cc1 (stereo not given in full)	2.82
COc1cccc(-c2ccc([C@@H]3[C@@H](CO)N4C(=O)CN(C(=O)C5CCOCC5)C[C@H]34)cc2)c1	-2.42
CCC(=O)N1CCCCN2[C@@H](CO)[C@@H](c3ccc(-c4ccc(F)cc4)cc3)[C@@H]2C1	0.525
Cc1ccccc1-c1ccc([C@H]2[C@@H](CO)N3CCCCN(CC4CC4)C[C@@H]23)cc1	-3.48*
COc1cccc(-c2ccc([C@H]3[C@@H](C#N)N(C(=O)c4ccccn4)[C@@H]3CO)cc2)c1	-4.3*
CCC(=O)N1CCCCN2[C@H](CO)[C@H](c3ccc(C#Cc4ccccc4F)cc3)[C@@H]2C1	-5.86*
COCC#Cc1ccc([C@H]2[C@H]3CN(C(=O)NC4CCCC4)CCCCN3[C@H]2CO)cc1	-0.149
CCCNC(=O)N1[C@@H](CO)[C@@H](c2ccc(C3=CCCC3)cc2)[C@@H]1CNC(=O)CC	5.03
Cc1ccccc1-c1ccc([C@@H]2[C@@H](CO)N3C(=O)CN(S(C)(=O)=O)C[C@@H]23)cc1	-12.6*
CCCNC(=O)N1C[C@@H]2N[C@H](C1)C2c1ccc(-c2cccnc2)cc1 (stereo not given in full)	1.84
COCC(=O)N1CC2(CCN(Cc3ccccc3)CC2)c2c([nH]c3cc(OC)ccc23)[C@@H]1CO	-0.443
OC[C@@H]1[C@@H](c2ccc(/C=C/c3ccccc3)cc2)[C@@H]2CN(Cc3cccnc3)CCCCN12	-0.943
CC=Cc1ccc2n(c1=O)C[C@@H]1[C@@H](CO)[C@H](C(=O)N3CCc4ccccc4C3)[C@H]2N1Cc1cocn1 (mixture of isomers)	-0.165
COc1cccc(-c2ccc3c(c2)[C@@H]2[C@@H](CCN2S(=O)(=O)C2=NC(C)C=N2)[C@H](CO)N3C)c1 (stereo not given in full)	2.36
COc1cccc(S(=O)(=O)N2CCCCN3[C@H](CO)[C@@H](c4ccc(-c5ccccc5)cc4)[C@H]3C2)c1	2.54
COc1cccc(C#Cc2ccc([C@H]3[C@@H](CO)N4C(=O)CN(C(=O)C5CC5)C[C@H]34)cc2)c1	-9.46*
CN1C(=O)c2cc(NC(=O)Nc3ccccc3Cl)ccc2OC[C@H]2O[C@H](CC(=O)NCCCN3CCOCC3)CC[C@@H]21	-14.2*
COc1cccc(S(=O)(=O)N2CCCCN3[C@H](CO)[C@H](c4ccc(-c5cccnc5)cc4)[C@H]3C2)c1	1.12
CN(C)CC(=O)N[C@H]1CC[C@H](CCNC(=O)C2CCC2)O[C@H]1CO	2.19
CN1C(=O)c2cc(NC(=O)Cc3cccs3)ccc2OC[C@@H]2O[C@H](CC(=O)NCCCN3CCOCC3)CC[C@H]21	0.0604
SMILES	IDE exosite inh
O=C1CN(S(=O)(=O)c2ccccc2)C[C@H]2[C@@H](c3ccc(C#Cc4ccccc4)cc3)[C@@H](CO)N12	1.62
CO[C@H]1CN(C)C(=O)c2cc(NC(=O)Nc3cc(F)ccc3F)ccc2OC[C@H](C)NC[C@@H]1C	0.19
COc1cccc(C#Cc2ccc([C@@H]3[C@H](CO)N4C(=O)CN(C(=O)C5CC5)C[C@@H]34)cc2)c1	-6.27*
C[C@@H]1CN([C@H](C)CO)C(=O)CCCn2nncc2CO[C@H]1CN(C)S(=O)(=O)c1ccccc1C#N	1.28
O=C(NC1CCCC1)N1CCCCN2[C@H](CO)[C@@H](c3ccc(-c4cccnc4)cc3)[C@@H]2C1	-1.29
O=C1CNC[C@@H]2[C@@H](c3ccc(-c4ccccc4F)cc3)[C@H](CO)N12	-2.68
O=C(Nc1ccc(F)cc1)N1CC(=O)N2[C@H](CO)[C@@H](c3ccc(C#Cc4ccccc4)cc3)[C@H]2C1	1.41

Screens (PubChem BioAssay)
